Compound activity (PubChem)
RORgamma inh: inhibitors of mouse ROR gamma transcriptional activity; P51450; Drosophila S2 Gal4-RORgamma UAS-luciferase reporter, 20 h; Potency, µM (top dose mostly 53.6 µM), for the others: at the highest dose activity change, negative = inhibition, usual class: inhibitors; hit rate 5.4% among 310,000; note: % is set by controls: 0 for no effect and ±100 for the full control effect; nearly all actives have a fitted effect of over 60% in size
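Drosophila S2 cells stably expressing Gal4-DBD/mouse RORγ fusion under metallothionein promoter plus UAS-luciferase; compound 1 h, then 700 uM CuSO4 induction for 20 h at ambient temperature; inhibition read as reduced luminescence.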
GLP1R ag: GLP-1 receptor (human) agonism; AID 624172; HEK293 GLP-1R CRE-luciferase, luminescence, 4-6 h; cells express a hypersensitive GLP-1R form; Potency, µM (top dose mostly 45.6 µM), without a hit: top-dose activation, actives largely listed as activators; hit rate 0.007% among 380,000; note: % of control where 0% means no effect
Target sequence (P43220 whole entry, looked up): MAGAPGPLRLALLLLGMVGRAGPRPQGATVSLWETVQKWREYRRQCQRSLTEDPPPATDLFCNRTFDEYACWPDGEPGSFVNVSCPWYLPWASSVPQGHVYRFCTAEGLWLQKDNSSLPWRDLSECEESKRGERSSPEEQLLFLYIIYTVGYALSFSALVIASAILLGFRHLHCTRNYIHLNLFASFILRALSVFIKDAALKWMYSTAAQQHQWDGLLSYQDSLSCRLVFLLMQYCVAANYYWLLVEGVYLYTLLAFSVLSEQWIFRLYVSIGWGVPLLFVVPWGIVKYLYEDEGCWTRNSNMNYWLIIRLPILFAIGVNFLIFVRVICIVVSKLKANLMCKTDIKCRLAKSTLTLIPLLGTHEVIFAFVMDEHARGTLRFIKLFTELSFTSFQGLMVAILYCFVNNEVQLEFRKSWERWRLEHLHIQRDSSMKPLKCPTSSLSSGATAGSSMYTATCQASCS
VP16 counter: Gal4-VP16 reporter inhibition counter-screen; Potency, µM (highest dose often 53.6 µM), for inactives: at the top dose activity, negative = inhibition, hits mostly inhibitors; hit rate 3.5% among 310,000; Drosophila S2 Gal4-VP16 UAS-luciferase, luminescence, 20 h;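 note: Gal4-VP16 expression switched on by copper sulfate through the metallothionein promoter; % is set by controls: 0 for no effect and ±100 for the full control effect; nearly all actives have a fitted effect of over 50% in size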
GLP-1R inv ag: acts as inverse agonist at human GLP-1 receptor; P43220; HEK293 GLP-1R CRE-luciferase, luminescence, 24 h; GLP-1R form is constitutively active; Potency, µM (highest dose often 38.3 µM), without a hit: top-dose activity change, negative = inhibition, hits mostly inhibitors; hit rate 1.6% among 410,000; AID 624417; note: % is set by controls: 0 for no effect and ±100 for the full control effect; nearly all actives have a fitted effect of over 55% in size
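Seeding at 200 cells/uL, 12 h culture, 24 hr compound treatment, then luciferase reagent and a luminescence read; cells are HEK293 stably expressing a constitutively active GLP-1R plus cAMP-responsive luciferase.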
GLP1R cytotox: cytotoxicity in counter-screen for GLP-1R inverse agonists; Potency, µM (titrated, usually from 38.3 µM), without a hit: top-dose activity change, negative = inhibition, hits mostly inhibitors; hit rate 0.13% among 410,000; HEK293 cAMP-luciferase reporter cells, luminescence, 24 h;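 note: loss of luciferase light is scored as toxicity; % is set by controls: 0 for no effect and ±100 for the full control effect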
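To flag toxic compounds, the library was rerun on cells for 24 hr at 37 deg C and 5% CO2. Viability-linked luminescence was captured 12 min after adding luciferase detection reagent.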
* marks the source's active call; other numbers are inactive results; [ ] = dose if it differs, or a comment. In the library only some 5.9% were active in any assay of this set; here they are far more common. Calls come from the whole dose curve; as a rule, active = well fitted curve in the direction sought with a large enough effect; inconclusive = small, poorly fitted or top-dose-only effect, or another doubt; inactive = no such curve, though single readings can be large; an effect the other way counts as inactive or inconclusive. Potency is the fitted concentration of half-maximal effect.

What do the screens show for `COc1cc(OC)c(NC(=O)Cn2c(=O)oc3cc(S(=O)(=O)N4CCCC4)ccc32)cc1Cl`?
GLP-1R inv ag: -15.6%; GLP1R cytotox: -10.0%

Results for CCOC(=O)c1cc(-c2ccc(C)cc2)n(CCC(=O)Nc2ccc(C(C)C)cc2)c1C ?
GLP1R ag: 0.2%; GLP-1R inv ag: 2.51µM*; GLP1R cytotox: -4.4%

What do the screens show for `Cc1cc(N2CCN(c3ccc(C(F)(F)F)cc3[N+](=O)[O-])CC2)c2ccccc2n1`?
RORgamma inh: -43.5%; GLP1R ag: -1.1%; VP16 counter: inconclusive; GLP-1R inv ag: 7.94µM*; GLP1R cytotox: inconclusive

Results for Cc1cccc(NC(=S)N2CCC(c3nc4ccccc4o3)CC2)c1 ?
RORgamma inh: 7.08µM*; GLP1R ag: 11.0%; VP16 counter: 8.5%[10 µM]; GLP-1R inv ag: inconclusive; GLP1R cytotox: 1.0%

Results for OC1c2ccccc2-c2nc3ccccc3cc21 (stereo not given) ?
RORgamma inh: -35.7%; VP16 counter: -28.2%

What do the screens show for `CCc1cc(C(=O)NNC(=S)NC2CCCCC2)cs1`?
RORgamma inh: 2.24µM*; GLP1R ag: -2.9%; VP16 counter: 10µM*; GLP-1R inv ag: inconclusive; GLP1R cytotox: -20.2%

What do the screens show for `CNC1C(O)C(OC2C(N)CC(N)C(OC3OC(CN)=CCC3N)C2O)OCC1(C)O` (stereo not given)?
RORgamma inh: 1.3%; GLP1R ag: -1.2%; VP16 counter: 1.0%

Results for CCOC(=O)c1cnc(-n2nc(C)cc2C)nc1Nc1ccc(O)cc1 ?
RORgamma inh: -40.5%; GLP1R ag: 1.3%; VP16 counter: -3.8%; GLP-1R inv ag: 15.2%; GLP1R cytotox: 1.7%

Results for CCOC(=O)c1ccc(NC(=S)N(CCN2CCCCCC2)Cc2ccco2)cc1 ?
RORgamma inh: inconclusive; GLP1R ag: 8.4%; VP16 counter: -13.2%; GLP-1R inv ag: 6.31µM*; GLP1R cytotox: inconclusive

What do the screens show for `Cc1ccc(/C=N/NC(=O)c2cccs2)s1`?
RORgamma inh: 11.2µM*; GLP1R ag: 20.6%; VP16 counter: 11.2µM*; GLP-1R inv ag: 10.9%; GLP1R cytotox: -3.3%

Results for CCOc1ccccc1NC(=O)C1CCN(S(=O)(=O)Cc2ccccc2)CC1 ?
GLP-1R inv ag: -9.3%; GLP1R cytotox: -0.8%

What do the screens show for `COc1ccccc1N1CCN(C(=O)c2cc(S(=O)(=O)N3CCC(C)CC3)cn2C)CC1`?
GLP1R ag: -0.2%; GLP-1R inv ag: -7.8%; GLP1R cytotox: 2.9%

Results for Cc1nc(C(=O)NNC(=O)c2ccc(C(F)(F)F)cc2)cs1 ?
RORgamma inh: 5.01µM*; GLP1R ag: 1.1%; VP16 counter: inconclusive; GLP-1R inv ag: -2.1%; GLP1R cytotox: 1.9%

What do the screens show for `CCOC(=O)c1ccc(N2N=C(C)/C(=C/C=C/c3ccco3)C2=O)cc1`?
RORgamma inh: 41.9%; GLP1R ag: -13.3%; VP16 counter: -10.6%; GLP-1R inv ag: 9.6%; GLP1R cytotox: -2.9%

How did O=C(Nc1ccccc1-c1ccccc1)C1CCCC1 do in these assays?
RORgamma inh: -0.3%; GLP1R ag: 10.4%; VP16 counter: -4.6%; GLP-1R inv ag: inconclusive; GLP1R cytotox: -19.3%

Results for C[C@H](O/N=C1/[C@H]2O[C@@H]2[C@@H](O)[C@H]2[C@H]1CCn1c(=O)n(-c3ccccc3)c(=O)n12)c1cn([C@H]2COC[C@H]2O)nn1 ?
RORgamma inh: 0.0%[10 µM]; VP16 counter: -12.8%[10 µM]

How did O=C(N/N=C/c1cccc(OC(=O)N2CCOCC2)c1)c1cccs1 do in these assays?
RORgamma inh: inconclusive; GLP1R ag: 11.0%; VP16 counter: 12.6µM*; GLP-1R inv ag: 6.0%; GLP1R cytotox: -0.3%

What do the screens show for `Cc1cc(-c2ccc(C)c(S(=O)(=O)N(Cc3cccs3)C(C)C)c2)on1`?
GLP-1R inv ag: 12.6µM*; GLP1R cytotox: -4.5%

What do the screens show for `COc1ccccc1Nc1nc(N)nc(CN2CC(C)CC(C)C2)n1` (stereo not given)?
RORgamma inh: 8.91µM*; GLP1R ag: 6.9%; VP16 counter: -0.6%[10 µM]; GLP-1R inv ag: -3.9%[0.307 µM]; GLP1R cytotox: 3.0%[0.307 µM]

Results for Cc1cccc(NC(=S)NNC(=O)c2cc3c(s2)CCC(C)C3)c1C (stereo not given) ?
RORgamma inh: 17.8µM*; GLP1R ag: -6.0%; VP16 counter: inconclusive; GLP-1R inv ag: inconclusive; GLP1R cytotox: 3.4%

What do the screens show for `COC(=O)/C(=C/c1c[nH]c2ccccc12)NC(C)=O`?
RORgamma inh: 7.7%; GLP1R ag: 0.0%; VP16 counter: -1.7%; GLP-1R inv ag: 23.6%; GLP1R cytotox: 11.0%

How did Fc1cccc(NC(=S)NCCc2ccccc2)c1 do in these assays?
RORgamma inh: 3.16µM*; GLP1R ag: 18.5%; VP16 counter: inconclusive; GLP-1R inv ag: inconclusive; GLP1R cytotox: inconclusive

How did COc1ccc(C2c3c(ncn(Cc4ccco4)c3=N)Oc3ccc4ccccc4c32)cc1 (stereo not given) do in these assays?
RORgamma inh: 17.8µM*; GLP1R ag: -4.7%; VP16 counter: 8.91µM*; GLP-1R inv ag: inconclusive; GLP1R cytotox: -26.3%

What do the screens show for `CC(=O)OCON[N+]([O-])=NC(C)C`?
RORgamma inh: 0.2%; VP16 counter: 28.2%

What do the screens show for `Cc1cccnc1NC(=S)NC(=O)c1oc2ccccc2c1C`?
RORgamma inh: 2µM*; GLP1R ag: 9.2%; VP16 counter: 6.31µM*; GLP-1R inv ag: 4.47µM*; GLP1R cytotox: inconclusive

Results for COCCN(Cc1cccs1)S(=O)(=O)c1cc(-c2cc(C)no2)ccc1C ?
GLP-1R inv ag: inconclusive; GLP1R cytotox: 3.0%

How did O=C(Nc1cccc(O)c1)c1cc(-c2cccs2)on1 do in these assays?
RORgamma inh: 2µM*; GLP1R ag: -0.8%; VP16 counter: 3.55µM*; GLP-1R inv ag: inconclusive; GLP1R cytotox: -2.7%

Results for Cc1ccc(C)o1 ?
RORgamma inh: -1.0%; VP16 counter: 5.0%

How did CN(C)c1nc(N/N=C/c2ccccc2O)nc(Nc2ccc(F)cc2)n1 do in these assays?
RORgamma inh: 0.224µM*; GLP1R ag: 13.5%; VP16 counter: 1.12µM*; GLP-1R inv ag: inconclusive; GLP1R cytotox: inconclusive

What do the screens show for `COc1ccc(Nc2nc3ccccc3c3nnc(C)n23)cc1Cl`?
GLP-1R inv ag: 16.1%; GLP1R cytotox: 30.1%

How did O=C1COc2ccc(S(=O)(=O)N3CCCC3)cc2N1 do in these assays?
RORgamma inh: -0.5%; GLP1R ag: 10.7%; VP16 counter: -6.5%; GLP-1R inv ag: 13.1%; GLP1R cytotox: -18.1%
